# Source: PubChem BioAssay (EPA / NIEHS)
# Results filed as inconclusive are left out. Some compounds were tested as several samples or in several runs, with calls that do not always agree. Calls of active or inactive are those of the source. How the source made its calls, unless noted: active means hit-call score of the fitted dose curve at least 0.9, where 1 is the maximum; inactive means score below 0.9.
# Columns and labels:
# [1] = molecular target: human Retinoid X Receptor beta (RXRb), RXRB (gene 6257) (UniProt P28702); test: ATG_RXRb_TRANS: Attagene TRANS-FACTORIAL HepG2 Assay for human Retinoid X Receptor beta (RXRb) (AID 2283013; active means hit-call score of the fitted dose curve at least 0.9, where 1 is the maximum)
# Outline: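 Chimeric receptor-Gal4 activity was assessed in transiently transfected human HepG2 cells after 24 h exposure. Transcripts from GAL4-UAS reporters were quantified by fluorescent RT-PCR and capillary electrophoresis, with DMSO as negative control and baseline.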
# [2] = molecular target: human Vitamin D Receptor (VDR), VDR (gene 7421) (UniProt P11473); test: ATG_VDR_TRANS: Attagene TRANS-FACTORIAL HepG2 Assay for human Vitamin D Receptor (VDR) (AID 2283022; active means hit-call score of the fitted dose curve at least 0.9, where 1 is the maximum)
# Outline: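 HepG2 cells were transiently transfected with multiple GAL4-UAS reporter units, so signal reflects exogenous chimeric receptor-Gal4 activity. After 24 h compound exposure, reporter mRNA was measured by RT-PCR, fluorescent labelling and capillary electrophoresis, fitted for gain of signal versus DMSO.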
# [3] = molecular target: human Thyroid Receptor alpha (THRa1), THRA (gene 7067) (UniProt P10827); test: ATG_THRa1_TRANS: Attagene TRANS-FACTORIAL HepG2 Assay for human Thyroid Receptor alpha (THRa1) (AID 2283014; active means hit-call score of the fitted dose curve at least 0.9, where 1 is the maximum)
# Outline: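 HepG2 cells transiently transfected with multiplexed GAL4-UAS reporter units for exogenous chimeric THRa1-Gal4; reporter mRNA measured 24 h after dosing by RT-PCR, 6-FAM labelling, HpaI digestion and capillary electrophoresis. Gain-of-signal fitted versus DMSO baseline.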
# [4] = read-out: E-selectin (Homo sapiens) (UniProt P16581); test: BSK_3C_Eselectin: BioMAP Diversity Plus: 3C Assay for Eselectin Biomarker Activity (AID 2283015); conditions: primary human endothelial cells (HUVEC); actives raise or lower the signal;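 further: cell surface E-selectin protein quantified by ELISA 24 h after dosing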
# Outline: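 Primary human umbilical vein endothelial cells (3C system) were dosed with chemical and cell-surface E-selectin measured by ELISA 24 h later. Bidirectional curve fitting used DMSO as negative control and baseline.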
# [5] = read-out: Interleukin-1 alpha (IL1a), IL1A (gene 3552); test: BSK_BE3C_IL1a: BioMAP Diversity Plus: BE3C Assay for Interleukin-1 alpha (IL1a) Biomarker Activity (AID 2283016); conditions: primary human bronchial epithelial cells; actives raise or lower the signal
# Outline: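 Signal from IL-1a ELISA, taken 24 h after chemical dosing of human bronchial epithelial cells, is compared with DMSO as baseline using bidirectional curve fitting.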
# [6] = read-out: Monocyte Chemoattractant Protein-1 (MCP1), CCL2 (gene 6347); test: BSK_3C_MCP1: BioMAP Diversity Plus: 3C Assay for Monocyte Chemoattractant Protein-1 (MCP1) Biomarker Activity (AID 2283017); conditions: primary human endothelial cells (HUVEC); actives raise or lower the signal
# Outline: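 Primary human umbilical vein endothelial cells (3C system) were exposed to test chemical for 24 h, after which MCP-1 was quantified by ELISA. Activity was fitted bidirectionally against DMSO as negative control and baseline.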
# [7] = read-out: Monocyte Chemoattractant Protein-1 (MCP1), CCL2 (gene 6347); test: BSK_4H_MCP1: BioMAP Diversity Plus: 4H Assay for Monocyte Chemoattractant Protein-1 (MCP1) Biomarker Activity (AID 2283018); conditions: primary human endothelial cells (HUVEC); actives raise or lower the signal
# Outline: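 Endothelial cells from umbilical vein were treated with test chemical, then after 24 h MCP-1 levels were quantified by ELISA; endpoint values came from bidirectional fitting with DMSO as baseline of activity.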
# [8] = read-out: Human Leukocyte Antigen - DR isotype (HLADR), HLA-DRA (gene 3122); test: BSK_3C_HLADR: BioMAP Diversity Plus: 3C Assay for Human Leukocyte Antigen - DR isotype (HLADR) Biomarker Activity (AID 2283019); conditions: primary human endothelial cells (HUVEC); actives raise or lower the signal;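 further: ELISA of cell-surface HLA-DR on HUVEC 24 h after dosing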
# Outline: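 Primary human umbilical vein endothelial cells (3C system) were dosed with compound and cell-surface HLA-DR was quantified by ELISA at 24 h. Activity was fitted bidirectionally against DMSO as negative control and baseline.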
# [9] = read-out: Interleukin-8 (IL8), CXCL8 (gene 3576); test: BSK_3C_IL8: BioMAP Diversity Plus: 3C Assay for Interleukin-8 (IL8) Biomarker Activity (AID 2283020); conditions: primary human endothelial cells (HUVEC); actives raise or lower the signal
# Outline: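 Endothelial primary cells of human umbilical vein origin are dosed with chemical; after 24 h the IL-8 biomarker is measured by ELISA, and concentration–response is fitted in both directions versus DMSO.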
# [10] = read-out: Monokine induced gamma interferon (MIG), CXCL9 (gene 4283); test: BSK_3C_MIG: BioMAP Diversity Plus: 3C Assay for Monokine induced gamma interferon (MIG) Biomarker Activity (AID 2283021); conditions: primary human endothelial cells (HUVEC); actives raise or lower the signal
# Outline: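 Endothelial primary cells (human umbilical vein) are dosed with test chemical in the 3C system. MIG levels are measured by ELISA at 24 h and fitted in both directions relative to DMSO.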
# [11] = BSK_3C_SRB: Viability Assessment in the BioMAP Diversity Plus: 3C Assay (AID 2283023); conditions: primary human endothelial cells (HUVEC);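 further: fitted both ways against DMSO so a hit may be signal rise or drop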
# Outline: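 Primary human umbilical vein endothelial cells in the 3C system were read 24 h after compound dosing. Total protein was stained with 0.1% sulforhodamine B after 10% TCA fixation and read at 560 nm, with bidirectional fitting against DMSO as baseline.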
# [12] = read-out: Matrix Metallopeptidase 1 (MMP1), MMP1 (gene 4312); test: BSK_BE3C_MMP1: BioMAP Diversity Plus: BE3C Assay for Matrix Metallopeptidase 1 (MMP1) Biomarker Activity (AID 2283024); conditions: primary human bronchial epithelial cells; actives raise or lower the signal
# Outline: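 MMP1 signal, measured by ELISA after a 24 h chemical exposure of human primary bronchial epithelial cells, is analysed with bidirectional fitting using DMSO as negative control.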
# [13] = BSK_3C_Vis: BioMAP Diversity Plus: 3C Assay for Morphology Visualization (AID 2283025); conditions: primary human endothelial cells (HUVEC);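 further: fitted both ways so gain or loss versus DMSO counts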
# Outline: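 Morphology read by light microscopy serves as a background control for the multiplexed 3C assay in human umbilical vein endothelial cells, taken 24 h after dosing, with DMSO as the negative control and bidirectional curve fitting.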
# [14] = read-out: Pselectin, SELP (gene 6403); test: BSK_4H_Pselectin: BioMAP Diversity Plus: 4H Assay for Pselectin Biomarker Activity (AID 2283026); conditions: primary human endothelial cells (HUVEC); actives raise or lower the signal
# Outline: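 Endothelial primary cells (human umbilical vein) are dosed, incubated 24 h, and assayed for surface P-selectin by ELISA; responses in either direction are fitted relative to the DMSO negative control.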
# [15] = BSK_4H_SRB: Viability Assessment in the BioMAP Diversity Plus: 4H Assay (AID 2283027); conditions: primary human endothelial cells (HUVEC);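 further: cells exposed to compound for 24 h before staining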
# Outline: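 Cytotoxicity readout: sulforhodamine B (0.1%) staining of total protein after 10% TCA fixation, measured at 560 nm in human umbilical vein endothelium at 24 h. DMSO set the baseline; fitting was bidirectional.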
# [16] = BSK_BE3C_SRB: Viability Assessment in the BioMAP Diversity Plus: BE3C Assay (AID 2283028); conditions: primary human bronchial epithelial cells
# Outline: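 Human primary bronchial epithelial cells were exposed to test chemicals for 24 h. Total protein in parallel cultures was then measured by staining with 0.1% sulforhodamine B after 10% TCA fixation, with absorbance read at 560 nm. Activity was fitted bidirectionally against DMSO.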
# [17] = read-out: Thrombomodulin, THBD (gene 7056); test: BSK_3C_Thrombomodulin: BioMAP Diversity Plus: 3C Assay for Thrombomodulin Biomarker Activity (AID 2283029); conditions: primary human endothelial cells (HUVEC); actives raise or lower the signal
# Outline: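 Endothelial cells from umbilical vein are dosed with test chemical and incubated 24 h. Thrombomodulin is then quantified by ELISA, with DMSO serving as negative control and activity baseline.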
# [18] = read-out: Urokinase-type plasminogen activator receptor (uPAR), PLAUR (gene 5329); test: BSK_4H_uPAR: BioMAP Diversity Plus: 4H Assay for Urokinase-type plasminogen activator receptor (uPAR) Biomarker Activity (AID 2283030); conditions: primary human endothelial cells (HUVEC); actives raise or lower the signal
# Outline: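 Primary human umbilical vein endothelial cells were exposed to chemical for 24 h before cell-surface uPAR was quantified by ELISA. Activity was fitted bidirectionally against the DMSO negative control baseline.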
# [19] = read-out: Vascular endothelial growth factor receptor 2 (Homo sapiens) (UniProt P35968); test: BSK_4H_VEGFRII: BioMAP Diversity Plus: 4H Assay for Vascular endothelial growth factor receptor 2 (VEGFR2) Biomarker Activity (AID 2283031); conditions: primary human endothelial cells (HUVEC); actives raise or lower the signal
# Outline: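 Primary human umbilical vein endothelial cells in the BioMAP 4H system were dosed with test chemical, and 24 h later VEGFRII was measured by ELISA. Activity was fitted bidirectionally against DMSO as negative control and baseline.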
# Chain of human Retinoid X Receptor beta (RXRb), RXRB (gene 6257) (P28702 whole entry, looked up, the tested form may be a part): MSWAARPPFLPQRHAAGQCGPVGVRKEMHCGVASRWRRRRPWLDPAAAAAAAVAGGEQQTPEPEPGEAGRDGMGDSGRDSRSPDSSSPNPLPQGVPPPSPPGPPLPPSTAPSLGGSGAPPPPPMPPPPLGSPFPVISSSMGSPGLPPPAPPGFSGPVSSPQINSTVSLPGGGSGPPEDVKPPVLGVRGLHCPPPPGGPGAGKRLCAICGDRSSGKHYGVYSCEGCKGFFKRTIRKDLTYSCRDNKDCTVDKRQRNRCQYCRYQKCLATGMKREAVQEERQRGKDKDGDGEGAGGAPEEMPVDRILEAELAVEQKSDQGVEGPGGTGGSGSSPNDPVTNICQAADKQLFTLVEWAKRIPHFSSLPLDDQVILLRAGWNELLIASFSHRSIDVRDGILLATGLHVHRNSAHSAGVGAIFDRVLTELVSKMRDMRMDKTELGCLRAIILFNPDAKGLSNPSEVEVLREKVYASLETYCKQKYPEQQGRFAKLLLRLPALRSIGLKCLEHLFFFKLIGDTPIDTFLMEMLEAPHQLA
# Chain of E-selectin (Homo sapiens) (P16581 whole entry, looked up): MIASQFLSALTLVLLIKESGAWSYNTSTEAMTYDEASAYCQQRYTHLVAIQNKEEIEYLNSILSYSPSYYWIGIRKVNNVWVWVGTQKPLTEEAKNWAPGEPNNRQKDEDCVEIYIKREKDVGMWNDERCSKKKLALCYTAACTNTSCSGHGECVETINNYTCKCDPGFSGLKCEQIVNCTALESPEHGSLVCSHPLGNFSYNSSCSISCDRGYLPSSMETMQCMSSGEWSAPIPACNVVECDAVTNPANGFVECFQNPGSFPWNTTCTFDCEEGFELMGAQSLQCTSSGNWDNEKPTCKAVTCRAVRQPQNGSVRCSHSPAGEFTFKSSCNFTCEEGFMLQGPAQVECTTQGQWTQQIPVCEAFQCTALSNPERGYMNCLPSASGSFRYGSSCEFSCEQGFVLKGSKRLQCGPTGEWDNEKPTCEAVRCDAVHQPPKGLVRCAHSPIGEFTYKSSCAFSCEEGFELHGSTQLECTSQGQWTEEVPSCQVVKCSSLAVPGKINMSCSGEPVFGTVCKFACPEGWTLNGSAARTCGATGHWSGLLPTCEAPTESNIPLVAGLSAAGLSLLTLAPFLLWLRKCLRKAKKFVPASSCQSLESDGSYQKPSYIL
# Chain of human Thyroid Receptor alpha (THRa1), THRA (gene 7067) (P10827 whole entry, looked up, the tested form may be a part): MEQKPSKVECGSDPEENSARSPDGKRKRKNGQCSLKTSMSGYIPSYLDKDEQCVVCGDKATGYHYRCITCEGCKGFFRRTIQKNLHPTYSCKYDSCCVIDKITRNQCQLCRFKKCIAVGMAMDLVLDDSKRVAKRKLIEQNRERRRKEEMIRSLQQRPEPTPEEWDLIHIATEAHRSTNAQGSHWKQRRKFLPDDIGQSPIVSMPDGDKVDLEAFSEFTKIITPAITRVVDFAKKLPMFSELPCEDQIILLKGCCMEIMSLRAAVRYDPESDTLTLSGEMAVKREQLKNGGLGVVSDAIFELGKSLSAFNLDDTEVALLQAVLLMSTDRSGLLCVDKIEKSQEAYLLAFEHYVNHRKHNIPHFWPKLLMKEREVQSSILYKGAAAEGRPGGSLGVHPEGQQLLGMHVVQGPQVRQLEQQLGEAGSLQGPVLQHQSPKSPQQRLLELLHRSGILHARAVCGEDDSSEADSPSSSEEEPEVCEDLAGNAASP
# Chain of human Vitamin D Receptor (VDR), VDR (gene 7421) (P11473 whole entry, looked up, the tested form may be a part): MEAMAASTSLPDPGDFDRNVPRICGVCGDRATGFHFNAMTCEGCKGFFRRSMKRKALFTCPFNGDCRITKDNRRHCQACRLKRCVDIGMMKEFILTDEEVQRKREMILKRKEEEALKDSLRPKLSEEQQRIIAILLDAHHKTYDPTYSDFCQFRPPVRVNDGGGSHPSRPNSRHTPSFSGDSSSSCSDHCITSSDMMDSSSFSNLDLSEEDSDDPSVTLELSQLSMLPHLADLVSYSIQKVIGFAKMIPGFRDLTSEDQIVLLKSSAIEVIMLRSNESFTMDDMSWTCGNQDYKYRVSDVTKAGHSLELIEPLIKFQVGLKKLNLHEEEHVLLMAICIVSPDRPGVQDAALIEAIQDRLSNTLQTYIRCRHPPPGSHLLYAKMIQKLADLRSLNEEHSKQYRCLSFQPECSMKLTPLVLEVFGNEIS
smiles,measurement,setting,value
CC(=Cc1ccccc1)[N+](=O)[O-],AC50,[1],17.3 µM (active)
same,outcome,[2],inactive
C=CC(=O)NC(C)(C)CC(C)=O,outcome,[3],inactive
N#Cc1ccccc1Cl,outcome,[1],inactive
same,outcome,[2],inactive
O=C(CCl)NCO,outcome,[3],inactive
same,outcome,[4],inactive
same,outcome,[5],inactive
same,outcome,[6],inactive
same,outcome,[7],inactive
same,outcome,[8],inactive
same,outcome,[9],inactive
same,outcome,[10],inactive
same,outcome,[11],inactive
same,outcome,[12],inactive
same,outcome,[13],inactive
same,outcome,[14],inactive
same,outcome,[15],inactive
same,outcome,[16],inactive
same,outcome,[17],inactive
same,outcome,[18],inactive
same,outcome,[19],inactive
O=C(Cc1ccccc1)OCCc1ccccc1,outcome,[1],inactive
same,outcome,[4],inactive
same,outcome,[5],inactive
same,outcome,[6],inactive
same,outcome,[7],inactive
same,outcome,[8],inactive
same,outcome,[9],inactive
same,outcome,[10],inactive
same,outcome,[2],inactive
same,outcome,[11],inactive
same,outcome,[12],inactive
same,AC50,[14],2.34 µM (active)
same,outcome,[14],inactive
same,outcome,[15],inactive
same,outcome,[16],inactive
same,outcome,[17],inactive
same,outcome,[18],inactive
same,outcome,[19],inactive
OCCCCO,outcome,[4],inactive
same,outcome,[5],inactive
same,outcome,[6],inactive
same,outcome,[7],inactive
same,outcome,[8],inactive
same,outcome,[9],inactive
same,outcome,[10],inactive
same,outcome,[11],inactive
same,outcome,[12],inactive
same,outcome,[14],inactive
same,outcome,[15],inactive
same,outcome,[16],inactive
same,outcome,[17],inactive
same,outcome,[18],inactive
CCC[CH2][Sn]([Cl])([Cl])[CH2]CCC,outcome,[3],inactive
Cc1ccc(CCl)cc1,outcome,[3],inactive
Oc1c(Cl)cc(Cl)cc1Cl,outcome,[3],inactive
same,outcome,[4],inactive
same,outcome,[5],inactive
same,outcome,[6],inactive
same,outcome,[7],inactive
same,outcome,[8],inactive
same,outcome,[9],inactive
same,outcome,[10],inactive
same,outcome,[11],inactive
same,outcome,[12],inactive
same,outcome,[13],inactive
same,outcome,[14],inactive
same,outcome,[15],inactive
same,outcome,[16],inactive
same,outcome,[17],inactive
same,outcome,[18],inactive
same,outcome,[19],inactive
Cc1cc(Cl)ccc1OC(C)C(=O)O (stereo not given),outcome,[3],inactive
same,outcome,[4],inactive
same,outcome,[5],inactive
same,outcome,[6],inactive
same,outcome,[7],inactive
same,outcome,[8],inactive
same,outcome,[9],inactive
same,outcome,[10],inactive
same,outcome,[11],inactive
same,outcome,[12],inactive
same,outcome,[13],inactive
same,outcome,[14],inactive
same,outcome,[15],inactive
same,outcome,[16],inactive
same,outcome,[17],inactive
same,outcome,[18],inactive
same,outcome,[19],inactive
